High-throughput results (PubChem)
Compounds with a hit are over-represented: about 1.2% of the library has one in this group of screens.
MEX-5 binding: C. elegans MEX-5 TCR-2 RNA binding activity; Q9XUB2; MEX-5/FITC-TCR2 RNA binding, fluorescence polarization; active compounds read low; activity score (negative = inhibition of binding), % at 10 µM; 300,000 compounds, 0.38% hits; AID 1832;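 active = inhibition past about -25% in most replicates, and total fluorescence under double the plate's negative control median, limit read from the data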;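 note: 0% = DMSO and -100% = 5 µM competing unlabeled TCR2 RNA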
GLD-1 RNA inh: GLD-1-TGE RNA interaction inhibition (C. elegans); AID 2280; 320,000 compounds, 0.44% hits; inhibition, % at 5.96 µM; Q17339; purified GLD-1 + fluorescein TGE RNA, fluorescence polarization;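 active = percent inhibition above a per-plate cutoff, the plate mean of test compounds plus 3 SD, cut at about 30% in these data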;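 note: 0% = DMSO wells with GLD-1 and probe and 100% = wells lacking GLD-1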
C-LANA FP: inhibitors of KSHV LANA C-terminal domain DNA binding; MBP-C-LANA/FAM-LBS DNA binding, fluorescence polarization; inhibition, % at 9 µM; 340,000 compounds, 0.078% hits; AID 504423;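 active = highest replicate inhibition at or above 60% at 9 µM, even if other replicates fall short; inactive = all replicates below 60% inhibition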;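 note: 0% = neutral control wells and 100% = 4 µM acridine orange control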
Bcl-xL primary: blocks human Bcl-xL binding to Bim BH3 peptide | Q07817 | GST-Bcl-xL / FITC-Bim BH3 peptide fluorescence polarization | inhibition, % at 10.9 µM | 320,000 compounds, 0.7% hits;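 active = inhibition above the mean of all tested compounds plus 3 SD, cutoff set per campaign, cut at about 30% in these data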;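 note: 0% = DMSO wells and 100% = unlabeled Bim-BH3 peptide competitor; inhibitors lower millipolarization by displacing the labeled peptide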
Keap1-Nrf2 PPI: disrupts human Keap1 binding to Nrf2 peptide; Q14145; Keap1 Kelch-Nrf2 peptide fluorescence polarization, 1536-well; inhibition, % at 9.4 µM; 340,000 compounds, 0.15% hits; in the data active = inhibition above about 12%;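 note: human Keap1 Kelch domain with fluorescein labeled Nrf2 9mer peptide probe; 0% = neutral control wells and 100% = peptide positive control; higher means more block of Keap1 binding to Nrf2 peptide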
eLon inh: inhibitors of E. coli Lon protease | P0A9M0 | purified E. coli Lon protease, fluorescence polarization | inhibition, % at 7.94 µM | 360,000 compounds, 0.42% hits | AID 602123; in the data active = inhibition above about 13%, passing the limit was not always enough;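 note: 0% = enzyme with probe and DMSO and 100% = no enzyme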
Target sequence (P0A9M0 whole entry, looked up): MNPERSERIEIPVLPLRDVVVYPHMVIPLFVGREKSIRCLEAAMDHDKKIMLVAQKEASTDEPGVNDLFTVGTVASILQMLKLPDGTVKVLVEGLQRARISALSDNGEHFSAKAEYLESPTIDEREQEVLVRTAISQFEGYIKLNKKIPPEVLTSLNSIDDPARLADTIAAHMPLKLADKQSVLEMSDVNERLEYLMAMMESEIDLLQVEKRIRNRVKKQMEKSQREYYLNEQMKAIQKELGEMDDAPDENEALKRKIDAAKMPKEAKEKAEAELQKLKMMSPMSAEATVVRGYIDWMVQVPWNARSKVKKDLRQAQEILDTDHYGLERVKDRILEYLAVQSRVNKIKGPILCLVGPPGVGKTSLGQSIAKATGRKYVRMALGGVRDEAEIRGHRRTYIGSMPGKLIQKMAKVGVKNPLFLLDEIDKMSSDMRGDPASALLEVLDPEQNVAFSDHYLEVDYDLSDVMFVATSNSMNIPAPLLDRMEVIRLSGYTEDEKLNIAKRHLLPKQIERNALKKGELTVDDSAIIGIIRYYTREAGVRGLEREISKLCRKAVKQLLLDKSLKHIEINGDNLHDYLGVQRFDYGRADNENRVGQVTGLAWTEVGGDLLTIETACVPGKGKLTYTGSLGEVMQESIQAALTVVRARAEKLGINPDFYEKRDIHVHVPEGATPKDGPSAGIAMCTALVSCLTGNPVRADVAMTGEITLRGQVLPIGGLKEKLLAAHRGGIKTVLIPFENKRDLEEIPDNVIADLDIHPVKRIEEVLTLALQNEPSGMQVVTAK
* = called active by the depositor; i = inactive; ? = inconclusive; . = no result shown.

SMILES	MEX-5 binding	GLD-1 RNA inh	C-LANA FP	Bcl-xL primary	Keap1-Nrf2 PPI	eLon inh
Clc1ccc2c(c1)C1OCCC1C(c1ccco1)N2 (stereo not given)	-2.7	27.1	2.7	32.2*	-17.8	-0.9
Cc1nnc(N2C(=O)C(O)=C(C(=O)c3ccco3)C2c2ccc(C(C)(C)C)cc2)s1 (stereo not given)	-5.4	31.5*	7.0	33.0*	0.3	-8.2
O=C1C=C(NNC(=O)c2ccccc2Br)CCC1	-5.1	68.6*	10.0	12.5	2.6	22.4
COc1cccc(C(=O)NCCCNC(=O)c2cccc(OC)c2)c1	1.8	-2.9	-2.3	-4.9	-2.9	-5.8
O=C(C1=NN(c2ccccc2)C2C(=O)N(c3ccccc3Cl)C(=O)C12)c1ccccc1 (stereo not given)	-27.7*	-4.4	4.8	11.8	0.1	-22.3
Cc1cccc(N(C)S(=O)(=O)c2nnc(NC(=O)c3ccco3)s2)c1	-32.7*	0.7	2.5	1.0	3.9	-8.3
N=C1/C(=C\c2coc3ccc(O)cc3c2=O)C(=O)N=C2SC=CN12	?	54.9*	27.4	60.9*	-7.6	-232.8
CCOC(=O)CC(=O)CSc1nc2cc(C)ccc2cc1C	2.3	23.4	-1.2	20.9	-7.4	6.2
COc1ccc(CC(=O)OCc2cc3ccccc3[nH]c2=O)cc1	0.6	-5.1	4.1	9.2	2.7	-9.4
O=C(Nc1ccc2[nH]c3c(c2c1)CCCC3)c1ccco1	3.2	30.3	0.2	51.7*	-5.1	10.2
Cc1ccccc1NC(=O)NC(N)=O	1.2	2.3	0.1	2.7	2.0	2.1
Cc1ccc(S(=O)(=O)c2ccc([N+](=O)[O-])cn2)cc1	-1.3	0.1	-1.7	3.1	6.0	2.8
FC(F)(F)c1ccccc1NC(=S)Nn1cnnc1	.	.	-0.7	.	-6.0	-6.4
O=C1c2sc3nc4n(c(=O)c3c2CCC1Br)CCCCC4 (stereo not given)	-0.3	0.5	0.3	30.5*	-3.1	-2.8
CCCCCn1nc(-c2ccccc2)c2nc3ccccc3nc21	?	-4.7	93.7*	29.7	0.6	-8.2
O=c1cc2c(=O)oc3cc(O)c(O)oc3c2c(O)c1O	-84.2*	.	112.2*	.	-3.4	-6.1
N#CC(C#N)=Cc1ccc(-c2ccc(S(=O)(=O)N=C(N)N)cc2)o1	-37.9*	-4.7	12.2	4.5	-1.9	-14.3
Cn1c(N)c(C(=O)COC(=O)c2ccccc2C(=O)c2ccc(Cl)c([N+](=O)[O-])c2)c(=O)n(C)c1=O	.	0.8	0.3	.	-2.9	-2.8
CS(=O)(=O)c1ccc(Cl)c(NC(=O)COC(=O)c2cccc(C#N)c2)c1	-4.9	1.0	0.1	-3.6	-1.2	4.4
CCCn1nc(-c2ccccc2)c2nc3ccccc3nc21	.	-12.2	.	23.9	.	.
CCCNC(=O)C1(C)CCN(C(=O)COc2ccc(C(C)(C)C)cc2)C1 (stereo not given)	.	.	.	.	.	-9.1
N#CC1=C(N)C(C#N)(C#N)C(c2cccnc2)C2CC(c3ccccc3)CC=C12 (stereo not given)	2.8	103.4*	10.6	110.0*	-0.3	18.1*
O=c1c2c([nH]n1-c1ccccc1)C[C@@H](C1CCCCC1)O[C@H]2c1ccc(F)cc1	.	.	.	.	.	-11.2
N#Cc1c(N(CCO)CCO)nc(N)c2c(N)nc3c(c12)CC(=O)N3Cc1cccs1	-0.9	16.5	0.8	63.3*	3.5	-6.5
N#CC1=C(N)C(C#N)(C#N)C(c2ccc[nH]2)C2CCCC=C12 (stereo not given)	-17.5	77.5*	13.9	66.8*	-3.1	8.1
SMILES	MEX-5 binding	GLD-1 RNA inh	C-LANA FP	Bcl-xL primary	Keap1-Nrf2 PPI	eLon inh
O=C(Cn1sc2ccccc2c1=O)Nc1ccccc1	.	.	.	.	.	15.7
Cc1[nH]nc2c1C1(CCN(Cc3ccccc3)CC1)C(C#N)=C(N)O2	-1.8	17.1	7.8	40.3*	2.5	-9.4
Cc1csc(=O)n1CCC(=O)NCc1ccc(F)cc1	.	-1.3	0.6	.	-6.5	1.7
N#Cc1nc(Cc2cccc3ccccc23)oc1N1CCC(C(N)=O)CC1	-0.9	0.4	0.7	33.1*	0.3	-2.4
COc1ccc(C2=CC3=C(Br)C(=O)C(C)(OC(=O)c4cccs4)C(=O)C3=CO2)cc1 (stereo not given)	-33.6*	12.9	3.6	20.1	-4.3	-26.4
COC(=O)C(Cc1ccc(O)cc1)NC(=O)Cn1cc(C)c(=O)[nH]c1=O (stereo not given)	.	.	-0.6	.	-6.4	5.6
Nc1cc(N)c(OCC(F)(F)F)cc1OCC(F)(F)F	-0.6	30.3	4.1	39.3*	-3.1	9.6
Cc1ccc(C)n1-c1cccc(C(=O)O)c1	-92.9*	14.4	.	25.7	.	.
CCCOc1cccc(C2C(C(=O)c3ccco3)=C(O)C(=O)N2c2nnc(C)s2)c1 (stereo not given)	-32.1*	55.8*	1.2	40.6*	-7.1	8.2
O=S1(=O)CC(N2CC=CC2)CN1Cc1cn(Cc2cccc(C(F)(F)F)c2)nn1 (stereo not given)	.	.	.	.	.	-1.6
Cc1cccn2c(=O)c3cc(C(=O)NCc4ccco4)c(=N)n(CCOCCO)c3nc12	-7.6	23.8	2.3	55.2*	0.7	-3.9
Cc1ccccc1NC(=O)CN1C(=O)S/C(=C\c2ccc(-c3cc(C(=O)O)ccc3C)o2)C1=O	-53.9*	.	22.7	.	-7.6	-1.0
CN(c1ccccc1)S(=O)(=O)c1cccc(NC(=O)C2=NN(c3ccccc3)C(=O)CC2)c1	.	8.7	1.5	.	3.0	-11.7
Cc1ccccc1-c1nnc(CN2CCC(C)CC2)o1	-0.1	37.2*	4.7	-0.3	-7.5	1.2
CCN(CC)C(=O)[C@H]1CC(CC(=O)NCCN2CCOCC2)C(=O)N2CCc3c([nH]c4ccc(OC)cc34)[C@]12C (stereo not given in full)	.	.	0.7	.	-3.0	-3.5
COc1cc(OC)c(OC)cc1CNCc1ccco1	-0.8	-1.5	0.1	5.0	-1.3	-7.7
Cc1ccc2nccc(C(=O)N3CCCC(Nc4ccc(F)cc4)C3)c2c1 (stereo not given)	-2.2	0.5	-0.5	1.6	-2.7	-9.2
COc1ccc(/C=C2/CCC(CN3CCOCC3)C2=O)cc1 (stereo not given)	.	.	0.1	.	-13.5	-3.2
COc1ccc(NC(=O)CN(C)C2=NS(=O)(=O)c3ccccc32)cc1Cl	.	0.4	0.7	.	-2.5	-3.0
Oc1c(C=Nc2cccc3cccnc23)sc2ccccc12	4.1	-151.9	.	80.2*	.	.
